# According to the supplement of paper PMC8728848:
# About 410 targets per protein were measured; listed, in parts, are those with the strongest signals and a random draw of the rest.
# Legend:
# Assay in all cases: glycan array binding signal (z-score within array); higher = stronger binding
# Conditions in all cases: glycan notation: IUPAC condensed, linker removed
# [1] = target: Fuc(a1-2)Gal(b1-3)[Fuc(a1-4)]GlcNAc(b1-2)Man(a1-3)[Fuc(a1-2)Gal(b1-3)[Fuc(a1-4)]GlcNAc(b1-2)Man(a1-6)]Man(b1-4)GlcNAc(b1-4)GlcNAc
# Outline: (§1)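 The binding signal is a Z-score computed within each array and averaged over linkers. Arrays of the same protein sequence at different concentrations or buffers were also averaged together. Data originate from 3228 arrays in the Consortium for Functional Glycomics database, kept only where the protein sequence was available.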
# [2] = target: Fuc(a1-2)Gal(b1-4)Glc6S
# Outline: as §1
# [3] = target: Fuc(a1-2)Gal(b1-4)GlcNAc(b1-2)[Fuc(a1-2)Gal(b1-4)GlcNAc(b1-4)]Man(a1-3)[Fuc(a1-2)Gal(b1-4)GlcNAc(b1-2)Man(a1-6)]Man(b1-4)GlcNAc(b1-4)GlcNAc
# Outline: as §1
# [4] = target: Fuc(a1-2)Gal(b1-4)GlcNAc6S
# Outline: as §1
# [5] = target: Fuc(a1-2)[GalNAc(a1-3)]Gal(b1-4)GlcNAc(b1-2)Man(a1-3)[Fuc(a1-2)[GalNAc(a1-3)]Gal(b1-4)GlcNAc(b1-2)Man(a1-6)]Man(b1-4)GlcNAc(b1-4)GlcNAc
# Outline: as §1
# [6] = target: Fuc(a1-2)[GalNAc(a1-4)]Gal(b1-4)GlcNAc
# Outline: as §1
# [7] = target: Fuc(a1-3)[Gal(b1-4)]Glc6S
# Outline: as §1
# [8] = target: Fuc(a1-3)[Gal3S(b1-4)]GlcNAc
# Outline: as §1
# [9] = target: Gal(a1-3)Gal(b1-4)[Fuc(a1-3)]GlcNAc(b1-2)Man(a1-3)[Gal(a1-3)Gal(b1-4)[Fuc(a1-3)]GlcNAc(b1-2)Man(a1-6)]Man(b1-4)GlcNAc(b1-4)GlcNAc
# Outline: as §1
# [10] = target: Gal(a1-4)GlcNAc
# Outline: as §1
# [11] = target: Gal(b1-3)GalNAc(b1-3)Gal(a1-4)Gal(b1-4)Glc
# Outline: as §1
# [12] = target: Gal(b1-3)GalNAc(b1-4)Gal(b1-4)Glc
# Outline: as §1
# [13] = target: Gal(b1-3)GlcNAc(b1-3)Gal(b1-4)[Fuc(a1-3)]GlcNAc(b1-6)[Gal(b1-3)GlcNAc(b1-3)]Gal(b1-4)Glc
# Outline: as §1
# [14] = target: Gal(b1-4)GlcNAc(b1-3)Gal(b1-4)[Fuc(a1-3)]GlcNAc(b1-3)Gal(b1-4)[Fuc(a1-3)]GlcNAc
# Outline: as §1
# [15] = target: Gal(b1-4)GlcNAc(b1-6)[Gal(b1-3)]GalNAc
# Outline: as §1
# [16] = target: Gal3S(b1-4)GlcNAc
# Outline: as §1
# [17] = target: Gal3S(b1-4)[Fuc(a1-3)]Glc
# Outline: as §1
# [18] = target: Gal3S(b1-4)[Fuc(a1-3)]Glc6S
# Outline: as §1
# [19] = target: Gal6S(b1-4)Glc
# Outline: as §1
# [20] = target: GalNAc(a1-3)GalNAc(b1-3)Gal(a1-4)Gal(b1-4)GlcNAc
# Outline: as §1
# [21] = target: GalNAc3S(b1-4)GlcNAc
# Outline: as §1
# [22] = target: Glc(a1-4)Glc(a1-4)Glc(a1-4)Glc
# Outline: as §1
# [23] = target: Glc(b1-4)Glc
# Outline: as §1
# [24] = target: GlcNAc(a1-4)Gal(b1-4)GlcNAc(b1-3)Gal(b1-4)GlcNAc(b1-3)Gal(b1-4)GlcNAc
# Outline: as §1
# [25] = target: GlcNAc(b1-2)[GlcNAc(b1-4)]Man(a1-3)[GlcNAc(b1-4)][GlcNAc(b1-2)Man(a1-6)]Man(b1-4)GlcNAc(b1-4)GlcNAc
# Outline: as §1
# [26] = target: GlcNAc(b1-4)GlcNAc(b1-4)GlcNAc
# Outline: as §1
# [27] = target: GlcNAc(b1-4)GlcNAc(b1-4)GlcNAc(b1-4)GlcNAc(b1-4)GlcNAc
# Outline: as §1
# [28] = target: GlcNAc(b1-4)GlcNAc(b1-4)GlcNAc(b1-4)GlcNAc(b1-4)GlcNAc(b1-4)GlcNAc
# Outline: as §1
# [29] = target: GlcNAc(b1-6)Gal(b1-4)GlcNAc
# Outline: as §1
# [30] = target: GlcNAc6S(b1-3)Gal(b1-4)GlcNAc
# Outline: as §1
# [31] = target: Man(a1-3)[Man(a1-6)]Man
# Outline: as §1
# [32] = target: Man(a1-3)[Man(a1-6)]Man(b1-4)GlcNAc(b1-4)GlcNAc
# Outline: as §1
# [33] = target: Neu5Ac(a2-3)Gal(b1-3)GalNAc(b1-4)[Neu5Ac(a2-3)]Gal(b1-4)Glc
# Outline: as §1
# [34] = target: Neu5Ac(a2-3)Gal(b1-3)GlcNAc
# Outline: as §1
# [35] = target: Neu5Ac(a2-3)Gal(b1-4)GlcNAc(b1-2)Man(a1-3)[GlcNAc(b1-2)Man(b1-4)GlcNAc(b1-2)Man(a1-6)]Man(b1-4)GlcNAc(b1-4)GlcNAc
# Outline: as §1
# [36] = target: Neu5Ac(a2-3)Gal(b1-4)[Fuc(a1-3)]GlcNAc
# Outline: as §1
# [37] = target: Neu5Ac(a2-6)Gal(b1-4)GlcNAc(b1-2)Man(a1-3)Man(b1-4)GlcNAc(b1-4)GlcNAc
# Outline: as §1
# [38] = target: Neu5Ac(a2-6)Gal(b1-4)GlcNAc(b1-2)Man(a1-6)[Gal(b1-4)GlcNAc(b1-2)Man(a1-3)]Man(b1-4)GlcNAc(b1-4)GlcNAc
# Outline: as §1
# [39] = target: Neu5Ac(a2-6)GlcNAc(b1-4)GlcNAc(b1-4)GlcNAc
# Outline: as §1
# [40] = target: Neu5Ac(a2-8)Neu5Ac(a2-8)Neu5Ac
# Outline: as §1
# [41] = target: Neu5Gc(a2-3)Gal(b1-4)Glc
# Outline: as §1
binder,measurement,setting,value
CIH1 (Colletotrichum higginsianum) (protein) LPQATPTTPTPTSASAAATISATSSPTCSPGPVIDYTVVSGDTLTIISQRFSSGICNIADASGITNPNFLSLGQVLQVPTYVCTPDNTSCLAKEGSDTCVEGGPATHTIVAGDTFFLVAQSLGLDVNALLAANEGVDPLLLQIGDVINIPVC,glycan array binding signal (z-score),[1],0.015
same,glycan array binding signal (z-score),[2],-0.071
same,glycan array binding signal (z-score),[3],-0.061
same,glycan array binding signal (z-score),[4],0.014
same,glycan array binding signal (z-score),[5],-0.074
same,glycan array binding signal (z-score),[6],-0.071
same,glycan array binding signal (z-score),[7],-0.072
same,glycan array binding signal (z-score),[8],-0.065
same,glycan array binding signal (z-score),[9],0.011
same,glycan array binding signal (z-score),[10],-0.052
same,glycan array binding signal (z-score),[11],-0.071
same,glycan array binding signal (z-score),[12],-0.063
same,glycan array binding signal (z-score),[13],-0.057
same,glycan array binding signal (z-score),[14],-0.079
same,glycan array binding signal (z-score),[15],-0.072
same,glycan array binding signal (z-score),[16],-0.067
same,glycan array binding signal (z-score),[17],-0.081
same,glycan array binding signal (z-score),[18],0.006
same,glycan array binding signal (z-score),[19],-0.079
same,glycan array binding signal (z-score),[20],-0.066
same,glycan array binding signal (z-score),[21],-0.066
same,glycan array binding signal (z-score),[22],-0.047
same,glycan array binding signal (z-score),[23],-0.046
same,glycan array binding signal (z-score),[24],-0.08
same,glycan array binding signal (z-score),[25],-0.065
same,glycan array binding signal (z-score),[26],2.91
same,glycan array binding signal (z-score),[27],9.28
same,glycan array binding signal (z-score),[28],20
same,glycan array binding signal (z-score),[29],-0.073
same,glycan array binding signal (z-score),[30],-0.055
same,glycan array binding signal (z-score),[31],-0.045
same,glycan array binding signal (z-score),[32],-0.069
same,glycan array binding signal (z-score),[33],-0.055
same,glycan array binding signal (z-score),[34],-0.05
same,glycan array binding signal (z-score),[35],-0.08
same,glycan array binding signal (z-score),[36],-0.069
same,glycan array binding signal (z-score),[37],-0.004
same,glycan array binding signal (z-score),[38],-0.069
same,glycan array binding signal (z-score),[39],-0.004
same,glycan array binding signal (z-score),[40],-0.065
same,glycan array binding signal (z-score),[41],-0.081
